Most compounds without a hit are left out; they make up all but 9% or so of the library.
HPGD block: blocks human HPGD enzyme activity. P15428. purified HPGD, NADH fluorescence kinetic, PGE2 substrate. Potency, µM, for inactives: top-dose activity change, negative = inhibition, most hits filed as inhibitors. actives 4.3% (n = 150,000); active = well fitted inhibition curve with a large enough effect, not every such curve was filed as active; inconclusive = small, poorly fitted or top-dose-only effect, or another doubt; inactive = no such curve, though single readings can be large or run the other way; note: % is set by controls: 0 for no effect and ±100 for the full control effect
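NADH formation kinetics: reaction with 30 uM PGE2 and 1 mM NAD+ (final), 20 nM enzyme, Tris-HCl pH 8 with Tween 20, after 15 min compound preincubation at room temperature. Fluorescence change, last versus first of five reads.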
HttQ103 aggreg: inhibitors of mutant huntingtin aggregate formation in PC12 cells; PC12 HttQ103-GFP aggregates, Acumen cytometry, 40 h; actives 1.1% (n = 220,000); Potency, µM (series often up to 46.1 µM), inactives show at the highest dose activity change, negative = inhibition, usual class: inhibitors; note: % is set by controls: 0 for no effect and ±100 for the full control effect; nearly all actives have a fitted effect of over 60% in size
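PC12 cells stably carrying ecdysone-inducible HTT exon 1 Q103–GFP were induced with tebufenozide (100 nM final) and treated with library compounds in titration. GFP aggregates in lysates were counted by laser scanning cytometry.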
ALDH1A1 inh: ALDH1A1 (human) enzyme inhibition | Purified ALDH1A1, NADH fluorescence, propionaldehyde substrate | Potency, µM (highest dose often 75.3 µM), for the others: top-dose activity, negative = inhibition, actives largely listed as inhibitors | actives 7.3% (n = 220,000) | AID 1030; active = well fitted inhibition curve with a large enough effect, not every such curve was filed as active; inconclusive = small, poorly fitted or top-dose-only effect, or another doubt; inactive = no such curve, though single readings can be large or run the other way;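 note: plate controls were no enzyme wells and a reference inhibitor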
Target sequence (P00352 whole entry, looked up): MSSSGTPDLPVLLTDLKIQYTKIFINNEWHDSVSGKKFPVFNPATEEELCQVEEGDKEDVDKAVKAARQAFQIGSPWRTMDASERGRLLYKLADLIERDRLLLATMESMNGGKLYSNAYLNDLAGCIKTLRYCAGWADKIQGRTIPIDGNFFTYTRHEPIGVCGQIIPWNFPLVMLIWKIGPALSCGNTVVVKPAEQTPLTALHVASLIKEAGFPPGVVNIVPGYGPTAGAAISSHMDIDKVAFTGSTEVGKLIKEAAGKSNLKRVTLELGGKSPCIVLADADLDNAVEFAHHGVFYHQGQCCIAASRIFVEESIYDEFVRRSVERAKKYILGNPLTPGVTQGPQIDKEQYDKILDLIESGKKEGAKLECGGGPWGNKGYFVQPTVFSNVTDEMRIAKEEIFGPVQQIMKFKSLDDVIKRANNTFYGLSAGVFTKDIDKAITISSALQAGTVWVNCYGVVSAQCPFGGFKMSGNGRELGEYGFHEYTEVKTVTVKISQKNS
Luc counter: counter-screen: inhibitors of Kinase-Glo firefly luciferase. Q27757. Potency, µM (doses to about 38.3 µM), without a hit: at the highest dose activity change, negative = inhibition, hits mostly inhibitors. AID 1379. actives 0.28% (n = 200,000). Kinase-Glo luciferase, ATP luminescence, 8 min; note: % is set by controls: 0 for no effect and ±100 for the full control effect; nearly all actives have a fitted effect of over 60% in size
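Luminescence was the read-out, taken after 8-minute incubation at ambient temperature. Luciferase turned over luciferin with 10 uM ATP in imidazole pH 7.2 buffer containing KCl, MgCl2, Tween 20 and BSA.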
HTT cytoprotect: protects HTT-Q103 PC12 cells, measured by ATP | actives 0.14% (n = 230,000) | Potency, µM (titrated, usually from 56.4 µM), without a hit: cytoprotection (ATP increase), most hits filed as activators | AID 1471 | PC12 HTT-Q103 induced, cytoprotection, ATP luminescence, 40 h; note: % of control where 0% means no effect; nearly all actives have a fitted effect of over 45% in size
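Quantitative HTS on tebufenozide-induced (100 nM) PC12 cells expressing HTTQ103 exon 1–GFP; compounds tested as a concentration series; survival measured via cellular ATP.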
LMNA splice mod: LMNA splicing modulation | HeLa LMNA splicing GFP/RFP minigene ratio, 48 h | Potency, µM (series often up to 46.1 µM), for the others: at the top dose ratio change, negative = inhibition, usual class: inhibitors | AID 1487 | actives 0.01% (n = 200,000); active = well fitted inhibition curve with a large enough effect in the signal ratio, with a control signal flat, not every such curve was filed as active; inconclusive = small, poorly fitted or top-dose-only effect, or effect the other way, or a change in a side signal; the % refers to the signal ratio; note: % is set by controls: 0 for no effect and ±100 for the full control effect
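Read-out is the ratio of GFP to DsRed2 object intensity, acquired by 488 nm laser-scanning cytometry on HeLa lamin A-EGFP minigene reporter cells. Compound incubation 48 hrs at 37 °C in Opti-MEM with 2% FBS; DMSO 0.5% final.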
* hit, by the source's call; ? = inconclusive; . = no result shown; [ ] = dose if it differs, or a comment. Unless noted, calls come from the whole dose curve; as a rule, active = well fitted curve in the direction sought with a large enough effect; inconclusive = small, poorly fitted or top-dose-only effect, or another doubt; inactive = no such curve, though single readings can be large; an effect the other way counts as inactive or inconclusive. Potency is the fitted concentration of half-maximal effect.

SMILES | HPGD block | HttQ103 aggreg | ALDH1A1 inh | Luc counter | HTT cytoprotect | LMNA splice mod
O=C1c2ccccc2-c2cccc(NS(=O)(=O)c3ccc(C(F)(F)F)cc3)c21 | -19.7% | ? | -9.6% | 1.3% | 33.7%[10 µM] | ?
C=CCn1cc(/C=C2/NC(=O)NC2=O)c2ccccc21 | . | -6.8%[9.22 µM] | . | . | 3.7%[10 µM] | .
CNC(=S)Nc1sc2c(c1C(=O)OC)CCC2 | . | -17.7% | ? | 1.8% | -24.8% | .
CNc1ccc(Br)cc(C(=O)/C=C/c2cc(OC)ccc2OC)c1=O | ? | -2.3%[9.22 µM] | ? | -1.7% | 13.0%[10 µM] | 6.9%
CCCCCCn1c(CN2CCN(CCO)CC2)nc2c1c(=O)n(C)c(=O)n2C | -7.1% | 30.0% | 3.98µM* | -1.1% | 10.1%[10 µM] | -7.4%
COc1ccccc1C(=O)NC(=S)Nc1ccc(N2CCOCC2)c(Cl)c1 | . | -7.2% | 11.2µM* | 0.7% | -33.8% | .
CCNC(=O)C1CC(=O)N(Cc2ccc3c(c2)OCO3)C(=Nc2ccc(OCC)cc2)S1 (centres undefined) | -10.1% | -4.4% | ? | 1.3% | -4.0% | 5.0%
Cc1cccc(-c2cc3c(nn2)-c2ccccc2C3=O)c1 | -13.0% | 12.2% | ? | ? | -78.7% | 0.8%
COc1ccc2occ(C(C)=O)c2c1 | -23.4% | -0.2%[9.22 µM] | ? | -0.4% | -1.9% | 12.0%
Cc1ccc(OC(=O)c2ccc(N3CCOCC3)c([N+](=O)[O-])c2)cc1 | ? | 4.4% | 7.08µM* | -4.1% | -1.7% | 0.1%
CCOc1cc(C(=O)NC(=S)Nc2ccc(Cl)c(C(=O)O)c2)cc(OCC)c1OCC | . | 2.2%[9.22 µM] | 18.9µM* | . | -6.2%[10 µM] | .
COc1ccccc1/C=C/C=N/n1c(-c2cc(C)[nH]n2)n[nH]c1=S | 14.1µM* | -20.0% | ? | 1.1% | 17.2%[10 µM] | -9.9%
N#CC(=C(/N)Sc1ccccc1N)/C(C#N)=C(/N)Sc1ccccc1N | 28.2µM* | . | . | 1.0% | -40.0%[1.9 µM] | .
Cc1ccc(NC(=O)c2ccc(NCCCN3CCOCC3)c([N+](=O)[O-])c2)cc1Cl | -14.5% | 25.1µM* | ? | -0.6% | 26.5%[10 µM] | ?
O=C(O)COc1ccccc1/C=C1\SC(=S)N(/N=C/c2ccccc2O)C1=O | 8.91µM* | 4.7% | ? | 1.9% | 19.7%[10 µM] | -10.9%
Cc1cc(C(F)F)n2ncc(C(=O)N3CCc4ccccc4C3)c2n1 | 22.4µM* | 0.2% | ? | -0.2% | -20.0% | -8.3%
S=c1[nH]ncn1/N=C/c1cccc(Oc2ccccc2)c1 | 10µM* | 32.7% | 17.8µM* | 1.8% | -5.8% | -3.4%
Cn1c(=N)n(CC(O)c2ccco2)c2ccccc21 (centres undefined) | -4.7% | 8.6% | 3.9% | -0.3% | -6.5%[0.074 µM] | 0.5%
O=C(CSc1nnnn1C1CCCC1)NCc1cccs1 | . | -0.8%[9.22 µM] | ? | -2.9% | 13.6%[10 µM] | 10.3%[46 µM]
CCO[C@H]1OC(C(=O)NCc2nc3ccccc3[nH]2)=C[C@@H](C2CCCCC2)[C@@H]1CCCO | . | -5.6%[9.22 µM] | 8.2% | . | -0.7%[10 µM] | .
COc1ccc(NC(=O)c2cc(-c3ccc(O)cc3)on2)cc1OC | . | . | . | . | -8.2% | .
COC(=O)CC1=C(C(=O)OC)C(c2ccncc2)C(C#N)=C(N)O1 (centres undefined) | -9.8% | ? | ? | -3.1% | -2.4% | 14.1%
O=C1CC(N(O)C2CC(=O)N(Cc3ccccc3)C2=O)C(=O)N1Cc1ccccc1 (centres undefined) | 31.6µM* | 9.9% | 7.08µM* | -2.2% | -50.1% | 8.3%
O=C(CSc1nnc(-c2cccs2)n1CC1CCCO1)N1CCCC1 (centres undefined) | . | -23.4%[9.22 µM] | -1.9% | 3.6% | -32.3%[10 µM] | .
CC(C)CNC(=O)CCCc1c[nH]c2ccccc12 | 14.1µM* | 16.4% | -1.5% | -2.5% | -2.4% | 2.1%
CCOc1ccc(NC(=S)N2CCCN(Cc3cc(C)ccc3C)C2)cc1 | . | 28.2µM* | 0.5% | -4.7% | -46.5% | ?
COCCN1C(=O)N[C@@H](c2ccccc2)[C@@H](C(=O)OC)[C@H]1C | -12.2% | . | 3.6%[13.5 µM] | -4.2%[7.66 µM] | -14.1%[10 µM] | 9.9%[9.22 µM]
CCCc1cc(C(=O)Cc2ccc(F)cc2)c(O)cc1O | -23.2% | -15.6% | -1.1% | -2.5% | 6.9%[10 µM] | ?

Bioassay records: PubChem, National Center for Advancing Translational Sciences (NCATS)
